The values below come from ChEMBL document CHEMBL1157539, “Thousands of chemical starting points for antimalarial lead identification” (Nature, 2010).

Molecules are shown by their SMILES.

The experiment has as its system HepG2. Description: GSK_TCMDC: Percent inhibition of human HepG2 cell line. Test compounds present at 10uM. In kind it is functional.
A word on the Inhibition: it is the relative decrease from the control value, in per cent. Lower therefore signals a weak effect. In turn, `CCCC(C)Nc1nc(C)cc(N[C@@H](CC(C)C)C(=O)NCc2ccc(C)cc2)n1.O=C(O)C(F)(F)F` (some centres not stated) registered an Inhibition of 16%.

For the molecule `COc1ccc(CNCc2cccc(-c3ccc(-c4nc5ccccc5[nH]4)cc3)c2)cc1.O=C(O)C(F)(F)F`, the Inhibition was determined as 22%.

The molecule `Cc1cc(C2CCN(CCCCNC(=O)c3ccc(-c4ccc(C(F)(F)F)cc4)cc3)CC2)c(C)cc1OCC#N` had an Inhibition of 40%.

In turn, `O=c1cc(NCCCNC2CCc3ccc(Cl)cc32)[nH]c2ccccc12` (configuration not stated) yielded an Inhibition of 0%.

Molecule `O=C(Nc1cccc(-c2ccc(-c3nc4cc(C(F)(F)F)ccc4[nH]3)cc2)c1)Nc1ccc(F)c(F)c1F` gave an Inhibition of 45%.

`CCN(CC)S(=O)(=O)c1cc(-c2ccc(=O)n(CC(=O)c3ccc(C)cc3)n2)ccc1C` showed an Inhibition of 6%.

`CCCCCCCC/C=C\CCCCCCCC(=O)NCc1ccc(O)c(OC)c1` [OLVANIL] registered an Inhibition of 0%.

The molecule `Cc1cc(F)ccc1-c1nc(N(C)CCN(C)C(=O)N(C)c2ccccc2)nc2c1ccc(=O)n2-c1c(F)cccc1F.O=C(O)C(F)(F)F` returned an Inhibition of 0%.

`O=C(Nc1ccc(N2CCCN(Cc3cccc(F)c3)CC2)cc1)c1ccccc1.O=C(O)C(F)(F)F`: the Inhibition came out at 25%.

In turn, `Cc1cc(=NN=CC=Cc2ccccc2)c2ccccc2[nH]1` had an Inhibition of 19%.

In the case of `O=C(C=Cc1ccc(Cl)c(Cl)c1)NCCCCCN1CCCC(CCCNC(=O)/C=C/c2ccccc2)C1` (configuration not stated), the Inhibition was found to be 92%.

As to `Cc1nn(-c2ccccc2)c2sc(C(=O)N(CCCN(C)C)c3nc(-c4ccccc4)cs3)cc12.Cl`, the Inhibition is reported as 99%.

In turn, `CC(=O)N1CCC(C(=O)Nc2ccc(-c3cccc(-c4nc5cccc(C)c5[nH]4)c3)cc2)CC1` had an Inhibition of 85%.

For `CC(=O)Oc1c(C2CCN(CCCCNC(=O)c3ccc(NC(=O)c4ccc(Cl)cc4)cc3)CC2)ccc2ccccc12`, the Inhibition was 24%.

With `CC[C@H](C)CNC(=O)c1cncc(-c2ccc(CNCCOc3ccccc3)cc2)c1.O=C(O)C(F)(F)F`, the Inhibition is recorded as 7%.

Take `CN(C)Cc1ccc(-c2cccc(Nc3nccc(NCC(O)c4ccccc4)n3)c2)cc1` (configuration not stated): the Inhibition was 74%.

Molecule `N#Cc1ccc(N(CCOc2ccc3c(c2)CCC(=O)N3)Cc2ccccc2C(F)(F)F)cc1C(F)(F)F` registered an Inhibition of 19%.

Molecule `Cc1ccccc1C1CCN(C2CCC(NC(=O)/C=C/c3cc(F)ccc3C(F)(F)F)CC2)CC1` (configuration not stated) registered an Inhibition of 90%.

Regarding `COc1ccc2nccc([C@@H](O)CN3CCC(NCCOc4cc(F)cc(F)c4)CC3)c2c1.O=C(O)C(=O)O`, the Inhibition turned out to be 10%.

`Cc1onc(-c2ccccc2)c1C(=O)Nc1nc(-c2ccccn2)nc2ccsc12` registered an Inhibition of 23%.

The molecule `COc1ccc(-c2csc(C(=O)NC3CCC(N4CCC(c5ccccc5C)CC4)CC3)c2)cc1` (configuration not stated) gave an Inhibition of 64%.

`COc1ccc(CNc2cc(C)nc3sc4c(c23)CCC2(C4)OCCO2)cc1` gave an Inhibition of 4%.

On to `Cc1[nH]c(C)c(-c2ccc(-c3ccc(F)cc3)nc2)c(=O)c1Br`, for which the Inhibition was 15%.

In the case of `Cc1ccc2[nH]c(-c3cc(-c4cccc(CCN5CCOCC5)c4)cnc3N)nc2c1.O=C(O)C(F)(F)F`, the Inhibition is recorded as 50%.

In turn, `O=C(Nc1cccc(-c2ccc(CN3CCCC3)cc2)c1)c1ccc(F)cc1.O=C(O)C(F)(F)F` showed an Inhibition of 23%.

In turn, `CC1(C)NC(N)=NC(=N)N1OCc1ccc2ccccc2c1CON1C(=N)N=C(N)NC1(C)C` showed an Inhibition of 8%.

The molecule `Cc1ccc2c(=NN=Cc3cccc(F)c3)cc(C)[nH]c2c1` gave an Inhibition of 34%.
